About 770 (0.77%) of roughly 100,000 compounds were called active. Rule as the data show it: active = inhibition above about 50%; inactive = the rest. For the sample, actives were picked, then their nearest neighbours and some compounds at random.
Biological target: Gag-Pol polyprotein (Human immunodeficiency virus type 1 group M subtype B (isolate HXB2)) (UniProt P04585)
Test: RNase H inhibition, HIV 1 Gag Pol polyprotein, FRET biochemical assay, screening (AID 372)
Conditions: HIV-1 RT RNase H, FRET RNA/DNA substrate fluorescence; at 10 µM; hits give high values

Compound | inhibition
Nc1ccc(C2=Nc3cccc4cccc(c34)N2)cc1 | 56% (active)
N#C/C(=C\Nc1ccccc1Cl)c1nc(-c2ccc(Br)cc2)cs1 | 2% (inactive)
CCOC(=O)/C(=N/Nc1cccc(C)c1)c1csc(N)n1 | 10% (inactive)
CCOC(=O)c1ccc(-c2ccc(/C=C3\C(=O)N(c4ccc(S(N)(=O)=O)cc4)N=C3C)o2)cc1 | 36% (inactive)
COc1cccc(Nc2nnc(-c3cc4cc(OC)ccc4oc3=O)s2)c1 | 43% (inactive)
Cc1ccc2nc(-c3cccc(NC(=O)c4ccc([N+](=O)[O-])cc4)c3)oc2c1 | 54% (active)
CCc1ccccc1N1C(=O)/C(=C/c2ccc(N3CCCCC3)o2)C(=O)NC1=S | 19% (inactive)
Cc1onc(-c2ccccc2Cl)c1C(=O)N1CCN(c2ccccc2F)CC1 | 0% (inactive)
Cc1ccc(C)n1-c1ccccc1C(=O)O | 15% (inactive)
O=C(Nc1nnc(-c2ccc3c(c2)OCO3)s1)c1sc2ccccc2c1Cl | 5% (inactive)
N#CC1=C(SCC(=O)Nc2ccccc2)NC(=O)CC1c1ccco1 (configuration not stated) | 7% (inactive)
COc1ccc(/C(C)=N/NC(=O)c2ccncc2)c(OC)c1OC | 5% (inactive)
O=C(CN1C(=O)C2C3CCC(C3)C2C1=O)Nc1ccccc1 (configuration not stated) | 14% (inactive)
COc1ccc(-c2n[nH]c(=S)n2/N=C/c2ccccc2Br)cc1 | 12% (inactive)
COc1ccccc1NC(=O)Nc1cccc2ccccc12 | 15% (inactive)
NNC(=O)COc1cccc2ccccc12 | 1% (inactive)
O=C1C(=O)N(c2cccnc2)C(c2ccc(F)cc2)/C1=C(\O)c1ccc(Cl)cc1 (configuration not stated) | 2% (inactive)
Cc1ccc2oc(-c3ccc(C)c(NC(=O)Cc4ccccc4)c3)nc2c1 | 18% (inactive)
CCc1ccc2oc(-c3ccc(NC(=O)c4sc5ccccc5c4Cl)cc3)nc2c1 | 50% (active)
Cc1cc([N+](=O)[O-])ccc1-c1ccc(/C=C2/C(=O)NC(=O)N(Cc3ccco3)C2=O)o1 | 25% (inactive)
COc1cc(NC(=O)c2ccc(C(C)(C)C)cc2)ccc1NC(=O)c1cc2ccccc2o1 | 7% (inactive)
CCc1ccc(N2C(=O)NC(=O)/C(=C\c3ccc(I)o3)C2=O)cc1 | 11% (inactive)
O=C(NCc1ccco1)c1ccc(Cl)cc1 | 0% (inactive)
CN(C)c1ccc(-c2c3cc(O)c(=O)cc-3oc3cc(O)c(O)cc23)cc1 | 63% (active)
Cc1ccc2oc(-c3cccc(NC(=O)Cc4ccc(Cl)cc4)c3)nc2c1 | 42% (inactive)

Compound | inhibition
Clc1ccccc1-c1nc(-c2cccnc2)no1 | 20% (inactive)
CCNC(=O)c1c(O)c2ccccc2n(C)c1=O | 1% (inactive)
Cn1c(=O)c(Sc2ccccc2)c(Sc2ccccc2)c2ccccc21 | 43% (inactive)
CC1=C(C(=O)OC2CCCCCC2)C(c2ccc(C)cc2)NC(=O)N1 (configuration not stated) | 36% (inactive)
Cc1ccc(S(=O)(=O)/N=C2/C=C(Cl)C(=O)c3ccccc32)cc1 | 20% (inactive)
CCCOc1ncnc2sc3c(c12)CCCC3 | 12% (inactive)
O=C(Nc1ccc(O)cc1)c1ccc2c(c1)C(=O)N(c1ccccn1)C2=O | 13% (inactive)
Cc1cc(NC(=O)c2ccc(I)cc2)ccc1NC(=O)c1ccccc1 | 50% (active)
CCOC(=O)c1cc(-c2ccccc2)sc1NC(=O)c1ccc([N+](=O)[O-])cc1 | 22% (inactive)
Cc1cc(S(=O)(=O)Oc2ccc3ccccc3c2)c(Cl)cc1Cl | 42% (inactive)
COc1ccc(C(=O)NC(=S)Nc2ccc(-c3nc4ccc(C)cc4o3)cc2)cc1Br | 60% (active)
COc1ccc(C(=O)Nc2sc3c(c2C(N)=O)CCCC3)cc1 | 17% (inactive)
N#C/C(=C/c1ccccc1OCc1ccccc1F)c1ccc([N+](=O)[O-])cc1 | 54% (active)
COc1cc(/C=C2\SC(=S)N(Nc3ccccc3)C2=O)cc(OC)c1OC | 4% (inactive)
CCOC(=O)C1=C(C)N=c2s/c(=C\c3cc(Br)c(OCc4ccccc4Cl)c(OC)c3)c(=O)n2C1c1ccccc1Cl (configuration not stated) | 0% (inactive)
O=C1NN(c2ccc(Cl)cc2)C(=O)/C1=C\c1ccc(O)c(O)c1 | 57% (active)
CCCCOc1ccc(C(=O)NC(=S)Nc2cccc(Cl)c2Cl)cc1 | 15% (inactive)
Clc1cccc(NCc2ccncc2)c1 | 2% (inactive)
Clc1cc(-c2ccccc2)nc(-c2ccccc2)n1 | 24% (inactive)
O=[N+]([O-])c1ccc2nc3c([nH]c4ccccc43)c(Cl)c2c1 | 58% (active)
O=C(NCc1ccc(Cl)cc1)c1ccco1 | 0% (inactive)
Cc1cc2nn(-c3ccc(Cl)cc3)nc2cc1NC(=O)c1ccc([N+](=O)[O-])cc1Cl | 50% (active)
CCOC(=O)c1c(NC(=O)COc2ccc(Cl)cc2)sc2c1CCN(C(=O)OCC)C2 | 38% (inactive)
Cc1cc(OS(C)(=O)=O)c2c(-c3ccccc3)cc(=O)oc2c1 | 19% (inactive)
COc1ccc(C(C)=O)cc1CSc1cc(C)c2ccccc2n1 | 46% (inactive)

Compound | inhibition
Cc1ccc(OCCOC(=O)Nc2ccc(Cl)c(Cl)c2)cc1 | 46% (inactive)
Cc1ccc(OCCCNC(C)(C)C)c(C)c1 | 10% (inactive)
O=C1c2cccc3c([N+](=O)[O-])ccc(c23)C(=O)N1c1ccc(O)cc1 | 13% (inactive)
COC(=O)C1=C(C)N(C)C(=O)NC1c1cc2c(cc1[N+](=O)[O-])OCO2 (configuration not stated) | 3% (inactive)
COc1cc([N+](=O)[O-])ccc1-c1ccc(/C=C2/C(=O)N(c3ccc(C)cc3)N=C2C)o1 | 6% (inactive)
O=C(/C=C/c1ccccc1F)c1c(-c2ccccc2)c2cc(Cl)ccc2[nH]c1=O | 48% (inactive)
CCOc1ccc(N(CC(=O)Nc2cccc(C)c2)S(C)(=O)=O)cc1 | 17% (inactive)
CCn1c2ccccc2c2cc(CN3CCC(C)CC3)ccc21 | 7% (inactive)
COc1ccccc1NC(=O)c1ccc(CN(c2ccccc2)S(C)(=O)=O)cc1 | 0% (inactive)
COC(=O)C1=C(C(=O)OC)SC2(S1)C(C(=O)OC)=C(C(=O)OC)SC1=C2c2cccc(C)c2NC1(C)C | 18% (inactive)
O=C(Nc1cccc(-c2nc3cc(Cl)ccc3o2)c1)c1ccc2c(c1)OCCO2 | 9% (inactive)
O=C(Nc1ccc2ccccc2c1)c1ccccc1Cl | 3% (inactive)
CCOc1ccc(N(CC(=O)Nc2cccc(Br)c2)S(C)(=O)=O)cc1 | 12% (inactive)
CCCC1CCC(c2ccc(C(=O)CCN(C)C)cc2)CC1 (configuration not stated) | 25% (inactive)
CCC1CCc2c(sc(NC(=O)CCC(=O)O)c2C#N)C1 (configuration not stated) | 2% (inactive)
O=Cc1cccc(OCc2ccc(Cl)cc2Cl)c1 | 32% (inactive)
O=C(Nc1ccc2oc(-c3ccccc3)nc2c1)c1ccc([N+](=O)[O-])o1 | 6% (inactive)
CCOC(=O)c1c(N)sc2c1CCc1ccccc1-2 | 51% (active)
COc1cc(-c2nc3ccccn3c2/N=C/c2cccc([N+](=O)[O-])c2)ccc1O | 17% (inactive)
CCC(C)c1ccc(NC(=O)Cc2ccc(Cl)cc2)cc1 (configuration not stated) | 10% (inactive)
CCC(=O)c1cc(Cl)ccc1NC(=O)c1ccc(Br)cc1 | 10% (inactive)
COc1cc(C(=O)Nc2ccc(Cc3ccc(NC(=O)c4cc(OC)c(OC)c(OC)c4)cc3)cc2)cc(OC)c1OC | 1% (inactive)
Cc1cc(C)c2oc(-c3ccc(NC(=O)c4cccnc4)cc3O)nc2c1 | 52% (active)
COc1cc(NC(=O)c2ccccc2F)ccc1NC(=O)c1cc2ccccc2o1 | 24% (inactive)
CC(C)(C)c1ccc(Oc2ccc3noc4c3c2C(=O)c2ccccc2-4)cc1 | 50% (active)

Compound | inhibition
CC(=O)c1cccc(NC(=O)CC2S/C(=N\N=C(/C)c3ccc(Cl)cc3)NC2=O)c1 (configuration not stated) | 13% (inactive)
CCOC(=O)/C=C/COc1ccc2oc(-c3ccccc3)c(C(=O)OCC)c2c1 | 10% (inactive)
COc1ccc(OCCOc2ccc(Br)cc2/C=C2\SC(=S)NC2=O)cc1 | 34% (inactive)
Nc1ccc(S(=O)(=O)O)c2cccc(S(=O)(=O)O)c12 | 6% (inactive)
COc1ccc(C(=O)NC(=S)Nc2ccc3oc(-c4cccc(F)c4)nc3c2)cc1OC | 7% (inactive)
Cc1c(CCNC(=O)c2ccccc2F)c2ccccc2n1Cc1ccccc1 | 28% (inactive)
CCOC(=O)N1CCN(C(=O)c2ccc(N(Cc3ccc(Cl)cc3)S(C)(=O)=O)cc2)CC1 | 3% (inactive)
N#Cc1ccccc1COc1ccc(/C=C2/NC(=S)NC2=O)cc1 | 23% (inactive)
C=CCOC(=O)C1=C(C)N(CC)C(=O)NC1c1ccc([N+](=O)[O-])cc1 (configuration not stated) | 57% (active)
Cc1ccc(C(=O)Nc2ccc(Nc3ccccc3)cc2)cc1[N+](=O)[O-] | 15% (inactive)
Cc1ccc(C(=O)Nc2ccc3nn(-c4cccc([N+](=O)[O-])c4)nc3c2)cc1 | 54% (active)
COc1ccc2c(c1)-c1c(ssc1=S)C(C)(C)N2C(=O)c1ccccc1Br | 27% (inactive)
O=C1c2ccccc2C(=O)N1CCc1nc2ccccc2c(=O)n1-c1ccc(Br)cn1 | 40% (inactive)
Cc1cccc(NC(=O)c2cccnc2)c1 | 13% (inactive)
CCOC(=O)C1=C(C)N=c2s/c(=C\c3cc(Br)c(OC)c(OC)c3)c(=O)n2C1c1ccc(OC)c(OC)c1 (configuration not stated) | 18% (inactive)
O=C(Nc1ccc2oc(-c3ccc(F)cc3)nc2c1)c1ccc(Cl)c([N+](=O)[O-])c1 | 11% (inactive)
COC(=O)c1ccc(COc2ccc3c(c2)oc(=O)c2cc(OC)ccc23)cc1 | 59% (active)
CCc1ccc(NC(=O)C(=O)NCCc2ccc(F)cc2)cc1 | 12% (inactive)
COc1cc(/C=C2\SC(N)=NC2=O)ccc1OCc1cccc2ccccc12 | 52% (active)
Cc1ccc(N2NC(=O)/C(=C/c3ccc(O)cc3)C2=O)cc1C | 13% (inactive)
COc1ccc2oc(=O)c(-c3csc(NC(=O)/C=C\C(=O)O)n3)cc2c1 | 3% (inactive)
Cc1cc(/C=N/O)c(C)n1-c1ccc(N(C)C)cc1 | 11% (inactive)

Source: PubChem BioAssay AID372 (MTDP, 2006)
